# From PubChem BioAssay (NCATS)
# Where “and” joins values, the source holds several entries; their conditions need not be identical. Equal entries are not always repeated. Results filed as inconclusive are left out. A call without a number means that no potency is given here. Values without a mark were called inactive. Calls of active or inactive are those of the source. Calls follow the shape of the dose curve; as a rule, active = well fitted curve in the direction sought with a large enough effect; inconclusive = small, poorly fitted or top-dose-only effect, or another doubt; inactive = no such curve, though single readings can be large; an effect the other way counts as inactive or inconclusive.
# Experiments:
# [1] = target: Lysine-specific demethylase 5B (Homo sapiens) (UniProt Q9UGL1); experiment: Optimization screen for KDM5B Histone Demethylases FDH coupled qHTS against the LOPAC library (AID 1347166)
# Lysine-specific demethylase 5B (Homo sapiens), sequence (Q9UGL1 whole entry, looked up): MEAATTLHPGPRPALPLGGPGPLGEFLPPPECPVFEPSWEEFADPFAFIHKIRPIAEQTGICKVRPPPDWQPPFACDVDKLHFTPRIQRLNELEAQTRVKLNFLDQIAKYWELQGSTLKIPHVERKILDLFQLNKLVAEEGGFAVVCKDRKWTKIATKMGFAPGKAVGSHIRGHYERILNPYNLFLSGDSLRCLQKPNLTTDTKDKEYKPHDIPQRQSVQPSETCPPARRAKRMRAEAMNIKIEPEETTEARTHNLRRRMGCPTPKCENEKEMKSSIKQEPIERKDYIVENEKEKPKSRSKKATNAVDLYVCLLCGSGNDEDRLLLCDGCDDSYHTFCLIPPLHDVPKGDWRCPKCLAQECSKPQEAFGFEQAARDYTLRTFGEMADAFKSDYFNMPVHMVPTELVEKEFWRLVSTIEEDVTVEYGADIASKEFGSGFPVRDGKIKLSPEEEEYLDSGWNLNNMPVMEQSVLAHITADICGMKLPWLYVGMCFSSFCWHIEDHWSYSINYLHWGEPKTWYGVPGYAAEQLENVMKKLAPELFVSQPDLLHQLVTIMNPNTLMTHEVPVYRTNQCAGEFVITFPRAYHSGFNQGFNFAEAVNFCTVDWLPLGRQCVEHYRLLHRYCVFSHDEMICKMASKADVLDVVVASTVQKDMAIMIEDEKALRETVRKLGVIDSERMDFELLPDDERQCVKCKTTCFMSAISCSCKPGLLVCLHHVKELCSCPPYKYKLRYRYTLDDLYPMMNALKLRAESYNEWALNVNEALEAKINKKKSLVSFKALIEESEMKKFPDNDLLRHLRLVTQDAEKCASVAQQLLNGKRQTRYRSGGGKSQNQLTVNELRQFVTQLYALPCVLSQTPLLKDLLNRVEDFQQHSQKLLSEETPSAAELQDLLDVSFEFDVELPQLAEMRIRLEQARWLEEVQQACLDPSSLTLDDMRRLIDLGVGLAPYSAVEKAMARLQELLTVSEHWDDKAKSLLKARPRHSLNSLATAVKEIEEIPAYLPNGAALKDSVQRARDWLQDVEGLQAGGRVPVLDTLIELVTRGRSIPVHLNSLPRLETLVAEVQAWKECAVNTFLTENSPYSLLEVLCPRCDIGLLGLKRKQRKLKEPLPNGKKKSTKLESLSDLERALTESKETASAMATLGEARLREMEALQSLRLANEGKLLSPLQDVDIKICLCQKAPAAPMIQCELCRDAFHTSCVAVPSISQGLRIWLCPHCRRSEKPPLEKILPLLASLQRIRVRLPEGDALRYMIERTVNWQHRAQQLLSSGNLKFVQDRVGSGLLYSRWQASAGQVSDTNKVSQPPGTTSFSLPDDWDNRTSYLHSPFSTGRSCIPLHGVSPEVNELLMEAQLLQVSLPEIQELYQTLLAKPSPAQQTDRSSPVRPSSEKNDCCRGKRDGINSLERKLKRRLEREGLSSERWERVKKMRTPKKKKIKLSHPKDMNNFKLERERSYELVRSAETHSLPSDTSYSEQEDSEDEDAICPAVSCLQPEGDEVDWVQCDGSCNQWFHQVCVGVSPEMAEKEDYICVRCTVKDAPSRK
# In short: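 KDM5BDeltaAP (200nM final) in 50mM HEPES pH 7.5, 0.01% Tween-20 was preincubated with compound for 10 min at room temperature. A substrate mix of 12.5uM H3K4Me3, 25uM a-ketoglutarate, ascorbate, Fe2+, NAD+ and formaldehyde dehydrogenase was then added. NADH fluorescence (340/450 nm) was read initially and after 30 min.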
# [2] = Confirmatory screen NINDS Rhodamine qHTS for Zika virus inhibitors (AID 1347161); also: nearly all actives have a fitted effect of over 60% in size; also: potency is read from the fitted curve at half-maximal effect;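 as to activity change, negative = inhibition: purified Zika NS2B-NS3 protease with linked NS2B cofactor domain and Rhodamine110 peptide substrate; series mostly up to about 110 µM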
# In short: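 Rhodamine110-peptide cleavage (1.5 µM substrate) by 25 nM linked NS2B-NS3 enzyme at pH 8.0 (Tris, Tween 20), after 15 min RT preincubation with compounds; 15-min fluorescence change normalized to controls and Hill-fitted.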
# [3] = Vero cells viability qHTS for Zika virus inhibitors (AID 1347167); also: potency is read from the fitted curve at half-maximal effect
# In short: (§1)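 To flag cytotoxic protease inhibitors, viability is measured by ATP-dependent luminescence (CellTiter Glo) after cells attached overnight receive compound for 24 to 48 hours in DMEM with 4% FBS.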
# [4] = HepG2 cells viability qHTS for Zika virus inhibitors (AID 1347168)
# In short: as §1
# [5] = Tertiary RLuc qRT-PCR qHTS assay for Zika virus inhibitors (AID 1347169); also: nearly all actives have a fitted effect of over 55% in size; also: potency is read from the fitted curve at half-maximal effect; as to activity change, negative = inhibition: top concentration of the series differs between compounds
# In short: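 Luminescence read-out: live-cell Renilla luciferase substrate applied to infected Vero cells, signal measured after 1-1.5 hrs. Cells had received compound before ZIKV-RLuc (Cambodian strain, MOI 1-2) infection and were incubated 48-72 hrs at 37 degrees C.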
# [6] = tested on: Zika virus NS2B-NS3 protease (linked); experiment: 384 well plate NINDS AMC confirmatory qHTS for Zika virus inhibitors (AID 1347163); also: potency is read from the fitted curve at half-maximal effect; nearly all actives have a fitted effect of over 50% in size
# In short: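 Fluorescence at 355/460 nm was read after 25 minutes of cleavage of 30 microM Ac-VKTGKR-AMC at room temperature, in the dark. Before substrate addition, compounds (up to 1 mM final) sat ~15 minutes with 5, 30 or 60 nM linked protease. Signals were normalized to no-enzyme and no-inhibitor wells.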
# [7] = tested on: Zika virus NS2B-NS3 protease (linked construct); experiment: 384 well plate NINDS Rhodamine confirmatory qHTS for Zika virus inhibitors (AID 1347164);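 also: fluorescence from protease cleavage of Ac-LKRR-rhodamine 110 substrate; nearly all actives have a fitted effect of over 65% in size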; also: potency is read from the fitted curve at half-maximal effect; as to activity change, negative = inhibition: top concentration of the series differs between compounds
# In short: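 Fluorescence read at ex 485 nm/em 538 nm, 25 min after adding 10 microM Ac-LKRR-Rd substrate at room temperature in the dark; signal normalized to no-enzyme and no-inhibitor controls. Enzyme final 5, 30 or 60 nM; compounds, ~15 min preincubation.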
# [8] = OV-KATE Cancer Cell Toxicity qHTS against the NCATS CANVASS Library (AID 1347345)
# In short: (§2)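 Bortezomib titration and single-dose wells served as plate controls. Test compounds, 11 points, acted on 1000 cells/well for 72 h at 37 degrees C; CellTiter-Glo luminescence quantified remaining viable cells.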
# [9] = HPAF-II Cancer Cell Toxicity qHTS against the NCATS CANVASS Library (AID 1347346); conditions: HPAF-II viability, CellTiter-Glo ATP luminescence, 72 h; also: potency is read from the fitted curve at half-maximal effect; nearly all actives have a fitted effect of over 55% in size
# In short: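 Cytotoxicity read-out was CellTiter-Glo luminescence after 72 h at 37 degrees C exposure of HPAF-II cells (1000/well) to compounds in an 11-point titration.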
# [10] = UWB1.289 Cancer Cell Toxicity qHTS against the NCATS CANVASS Library (AID 1347347); also: series mostly up to about 38 µM; nearly all actives have a fitted effect of over 60% in size
# In short: as §2
compound,measurement,setting,value
Fc1ccc([C@@H]2CCNC[C@H]2COc2ccc3c(c2)OCO3)cc1,outcome,[1],inactive
CC(C)(C)C(=O)Oc1ccc(S(=O)(=O)Nc2ccccc2C(=O)NCC(=O)O)cc1,Potency,[2],inactive
same,Potency,[3],inactive
same,outcome,[4],inactive
same,Potency,[5],inactive
CC(C)C(=O)Nc1ccc([N+](=O)[O-])c(C(F)(F)F)c1,outcome,[1],inactive
Cc1ccc(C(=O)Nc2ccc(S(=O)(=O)O)c3cc(S(=O)(=O)O)cc(S(=O)(=O)O)c23)cc1NC(=O)c1cccc(NC(=O)Nc2cccc(C(=O)Nc3cc(C(=O)Nc4ccc(S(=O)(=O)O)c5cc(S(=O)(=O)O)cc(S(=O)(=O)O)c45)ccc3C)c2)c1,Potency,[2],2.24 µM (active) and 2.51 µM (active)
same,Potency,[6],7.94 µM (active)
same,Potency,[7],inactive
same,Potency,[5],inactive
C[C@H]1c2cccc(O)c2C(O)=C2C(=O)[C@]3(O)C(O)=C(C(N)=O)C(=O)[C@@H](N(C)C)[C@@H]3[C@@H](O)[C@@H]21,Potency,[2],62.1 µM (active)
same,Potency,[6],63.1 µM (active)
same,Potency,[3],inactive
same,outcome,[4],inactive
Clc1ccc2c(c1)C(N1CCNCC1)=Nc1ccccc1O2,outcome,[1],inactive
Nc1nc2c(ncn2COC(CO)CO)c(=O)[nH]1,outcome,[1],inactive
CCOC(=O)c1ncn2c1CN(C)C(=O)c1cc(F)ccc1-2,outcome,[1],inactive
O=C1N(c2ccccc2)c2ccccc2C1(Cc1ccncc1)Cc1ccncc1,outcome,[1],inactive
COc1cc2nc(N3CCN(C(=O)c4ccco4)CC3)nc(N)c2cc1OC,Potency,[2],inactive
same,Potency,[3],inactive
same,outcome,[4],inactive
CC(C)NCC(O)COc1ccc(CCOCC2CC2)cc1 (stereo unspecified),outcome,[1],inactive
O=C(Nc1ccc([N+](=O)[O-])cc1Cl)c1cc(Cl)ccc1O,Potency,[6],20 µM (active)
same,Potency,[7],7.94 µM (active)
same,outcome,[1],inactive
same,Potency,[3],0.415 µM (active)
same,Potency,[5],0.294 µM (active)
O=c1[nH]cc(F)c(=O)[nH]1,outcome,[1],inactive
CCOC(=O)Nc1ccc(NCc2ccc(F)cc2)nc1N,Potency,[2],inactive
same,Potency,[3],inactive
same,outcome,[4],inactive
same,Potency,[5],inactive
O=c1c(O)c(-c2ccc(O)c(O)c2)oc2cc(O)cc(O)c12,Potency,[2],50.1 µM (active)
same,outcome,[1],inactive
same,"activity change, negative = inhibition",[5],52.3% [at 5.25 µM] and 65.1% [at 0.997 µM]
CN1C2CCC1CC(OC(=O)C(CO)c1ccccc1)C2 (stereo unspecified),outcome,[1],inactive
Cn1ccc2cc3c(cc21)CCN3C(=O)Nc1cccnc1,Potency,[2],62.2 µM (active)
same,Potency,[6],31.6 µM (active) and 178 µM (active)
same,outcome,[1],inactive
same,Potency,[3],inactive
same,outcome,[4],inactive
same,Potency,[5],inactive
Cc1ccccc1N1C(=O)c2cc(S(N)(=O)=O)c(Cl)cc2NC1C (stereo unspecified),Potency,[2],inactive
same,Potency,[3],inactive
same,outcome,[4],inactive
same,Potency,[5],inactive
CNCCCC12CCC(c3ccccc31)c1ccccc12,outcome,[1],inactive
CCOC(=O)C(C)(C)Oc1ccc(Cl)cc1,outcome,[1],inactive
O=C(c1ccc(F)cc1)C1CCN(CCn2c(=O)[nH]c3ccccc3c2=O)CC1,Potency,[2],inactive
same,outcome,[1],inactive
same,Potency,[3],inactive
same,outcome,[4],inactive
same,Potency,[5],inactive
Cc1cnc(C(=O)NCCc2ccc(S(=O)(=O)NC(=O)NC3CCCCC3)cc2)cn1,Potency,[2],inactive
same,outcome,[1],inactive
same,Potency,[3],inactive
same,outcome,[4],inactive
same,Potency,[5],inactive
O=C1Cc2cc(CCN3CCN(c4nsc5ccccc45)CC3)c(Cl)cc2N1,Potency,[2],inactive
same,Potency,[7],2.82 µM (active)
same,Potency,[3],inactive
same,outcome,[4],inactive
same,Potency,[5],inactive
Clc1ccccc1C(c1ccccc1)(c1ccccc1)n1ccnc1,outcome,[1],inactive
NCCc1cnc[nH]1,outcome,[1],inactive
CC1COc2c(N3CCN(C)CC3)c(F)cc3c(=O)c(C(=O)O)cn1c23 (stereo unspecified),Potency,[2],inactive
same,Potency,[3],inactive
same,outcome,[4],inactive
same,Potency,[5],inactive
CN(C)CCCN1c2ccccc2CCc2ccc(Cl)cc21,outcome,[1],inactive
CN(Cc1cnc2nc(N)nc(N)c2n1)c1ccc(C(=O)N[C@@H](CCC(=O)O)C(=O)O)cc1,Potency,[3],inactive
same,outcome,[4],inactive
same,Potency,[5],inactive
COc1ccc2[nH]cc(CCNC(C)=O)c2c1,outcome,[8],inactive
same,Potency,[9],5.95 µM (active)
same,outcome,[10],inactive
